Assay outcomes from PubChem.
This excerpt belongs to a sample that is enriched for hits.
Dicer processing = inhibitors of human Dicer processing of pre-microRNA; hit rate 6% among 47,000; cat-ELCCA pre-miR-21 Dicer processing, chemiluminescence; active compounds read high; z-score at 25 µM; Q9UPY3; in the data active means z-score above about 3, passing the limit was not always enough;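 further: plate controls were vehicle for no effect and no enzyme for full effect; higher signal means more uncleaved substrate so more Dicer inhibition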
An asterisk follows results filed as active.

SMILES	Dicer processing
Cc1ccc(-c2nnc(-c3ccc(C)cc3)o2)cc1	5.08*
Cc1ccc(N2C(=O)C3CN=NC3(C)C2=O)cc1 (centres undefined)	1.81
COc1ccc(OC)c(S(=O)(=O)Nc2cc(Cl)c3oc(=O)sc3c2)c1	-0.17
CC1CCN(C(=O)CN2C(=O)c3cccc4cccc2c34)CC1	-1.72
CC1=C(C#N)C(c2ccc(N(C)C)cc2)C2=C(CC(C)(C)CC2=O)N1 (centres undefined)	-0.08
O=C1C(=O)N(c2nccs2)C(c2ccc(F)cc2)/C1=C(\O)c1ccc(Br)cc1 (centres undefined)	-3.73
C/C(=C\c1ccccc1[N+](=O)[O-])c1cc2ccccc2c2ccccc12	-0.56
O=C(Nc1cc(C(F)(F)F)cc(C(F)(F)F)c1)Nc1cc2ccccc2s1	3.03*
CC(CN(C)Cc1ccccc1)OC(=O)C1COc2ccccc2O1 (centres undefined)	3.5*
NC1=NC(c2ccccc2)n2c(nc(=O)c3ccccc32)N1 (centres undefined)	0.21
CC(C)=NNC(=S)Nc1ccc(Cl)cc1	5.98*
Cc1ccc(N2CC(O)=C(c3nc4ccccc4s3)C2=N)cc1	0.48
CCCN1C(=O)C(O)(CC(=O)c2ccco2)c2ccccc21 (centres undefined)	0.02
O=C(CSc1nc2ccccc2s1)Nc1ccc(Cl)cc1	0.57
Cc1ccc(-n2cc(-c3cccs3)nc2SCc2n[nH]c(=S)n2Cc2ccccc2)cc1	5.84*
COC(=O)C1=C(C)NC2=C(C(=O)CCC2)C1c1ccc(Br)cc1 (centres undefined)	-0.9
Cc1cc(NC(=O)C2Sc3nnc(C)n3NC2c2ccc(Cl)cc2)ccc1Br (centres undefined)	3.72*
CN(C)c1ccc(-c2nnc(-c3ccccc3)o2)cc1	4.23*
O=C(CC1Sc2ccccc2NC1=O)Nc1ccc(O)cc1 (centres undefined)	0.9
O=c1cc(O)c2sc3nc4c(c(C(F)(F)F)c3c2[nH]1)CCCCC4	2.31
O=C(O)/C(Cc1ccccc1[N+](=O)[O-])=N\Nc1ccccc1	0.04
S=C(NCc1ccccc1Cl)Nc1cc(Cl)c(Cl)cc1Cl	1.44
O=C(CSC1=NCCCN1)NN(Cc1c(F)cccc1Cl)c1ccccc1	-3.02
CC(C)n1cc(/C(N)=N/OC(=O)c2ccccc2Cl)c(=O)n(Cc2ccccc2)c1=O	0.85
O=c1c2cnn(-c3ccccc3)c2nnn1/N=C/c1ccc(OCc2ccccc2)cc1	-1.07
SMILES	Dicer processing
O=C(Cc1ccccc1)N(c1ccc2oc(=O)sc2c1)S(=O)(=O)c1cccs1	5.4*
NS(=O)(=O)c1cc(C(=O)O)ccc1Cl	-0.24
COC(=O)C1=C(C)NC2=C(C(=O)c3ccccc32)C1c1cccs1 (centres undefined)	-6.28
CCn1c2c(c(=O)[nH]c1=O)C(c1ccccc1)C1=C(N2)c2ccccc2C1=O (centres undefined)	0.26
CCOC(=O)Cn1c(=O)n(-c2ccc(Cl)cc2)c(=O)c2cc(-c3ccccc3)sc21	0.05
CCOC(=O)c1sc(SC(C)C)c2c1CCCC2=O	17.2
CC1(C)CC(=O)C2=C(C1)N=C1c3ccccc3C(=O)C1C2c1ccc(Br)cc1 (centres undefined)	0.88
COC(=O)Cc1[nH]nc2c1C(c1ccc(C(C)(C)C)cc1)C(C#N)=C(N)O2 (centres undefined)	0.36
CC1=C(OC(=O)/C=C/c2ccccc2)C(=O)CC1	-0.53
O=C(NC1CCS(=O)(=O)C1)c1ccc(Br)cc1 (centres undefined)	-0.19
CSC(SC)=C(C(C)=O)S(=O)(=O)c1ccc(Cl)cc1	-2.82
COc1ccc(-c2cc(C(F)F)n3ncc(C(=O)N4CCc5ccccc54)c3n2)cc1	-0.32
CCN(CC)c1ccc(C2C(C(=O)OC(C)C)=C(C)Nc3nc4ccccc4n32)cc1 (centres undefined)	-1.47
CC(C)OC(=O)Nc1ccc(Cl)cc1	-0.57
O=C(NCc1ccc(-n2cccn2)cc1)c1cnn2c1NC(c1ccco1)CC2C(F)(F)F (centres undefined)	1.75
Cc1ccc(-c2ccc(C)cc2[N+](=O)[O-])c([N+](=O)[O-])c1	-0.74
COC(=O)c1scc2c(OC)cc(C(F)(F)F)nc12	0.71
COC(=O)CO/N=C/c1ccc(Cl)cc1Cl	-0.09
CSc1sc(Br)c2c1/C(=N/OC(=O)c1ccccc1Cl)CC(C)(C)C2	-0.22
CCOC(=O)c1cnc(SCc2ccc(Cl)cc2)nc1C(F)(F)F	1.02
COc1cccc(OCc2ccc(Cl)cc2)c1C#N	-0.62
C=C1SC(=Nc2ccccc2Cl)N(C(=O)c2sc3ccccc3c2Cl)C12CCCCC2	0.29
CC(=O)Nc1ccc(S(=O)(=O)Nc2ccc(-c3csc(C)n3)cc2)cc1Cl	-0.43
CCc1cc(C(=O)c2ccc(OC)cc2)c(NC(=O)Nc2ccc(F)cc2)s1	0.31
CC1=C(C(=O)OCCc2ccccc2)C(c2ccc(C)cc2)C2=C(CCCC2=O)N1 (centres undefined)	0.5
SMILES	Dicer processing
COC(=O)C1=C(C(=O)c2ccc(C)cc2)C(c2ccccc2OC)n2nnnc2N1 (centres undefined)	0.5
CSc1nc(N/C=C(\C#N)C(=O)C2CC2)nc(C2CC2)n1	-2.3
O=C1CCCC2=C1C(c1ccc(F)cc1)C1C(=O)c3ccccc3C1=N2 (centres undefined)	-0.85
COc1cc(C=NCCNc2ncnc3scc(-c4ccccc4)c23)ccc1O	-0.68
O=C(NC1CCCC1)c1nn2c(c1Cl)NC(c1ccccc1)CC2C(F)(F)F (centres undefined)	-0.2
CCc1ccccc1NCN1C(=O)c2ccccc2C1=O	3.43*
CCSc1nc(-c2ccc(Cl)cc2)[nH]c(=O)n1	-3.37
COc1ccc(O)c(C2=NN3C(C2)c2ccccc2OC3c2ccc(OC)c(OC)c2)c1 (centres undefined)	5.95*
CC(C)(C)NS(=O)(=O)c1ccc2c(c1)oc(=O)c1cc(S(=O)(=O)NC(C)(C)C)ccc12	-0.8
O=S(=O)(CCN(Cc1cccs1)S(=O)(=O)c1ccc(Cl)cc1)c1ccc(Cl)cc1	1.67
